From PubChem BioAssay (NCI) come the findings set out here.

This is part of a sample that, as a whole, favours compounds with a hit. Of some 83,000 tested, about 20% had one in any assay.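 Step 1: grow cells in 96-well plates. Step 2: add test compound at a single concentration. Step 3: incubate 48 h. Step 4: record percent growth.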 Unmarked numbers belong to inactive results. Activity calls are given as the source filed them.

The test concerns OVCAR-3 ovarian. The experiment in a line: NCI-60 one-dose screen, 48 h (100 = growth as untreated, 0 = no growth, -100 = all killed). As to conditions: 10 µM unless noted. As for the experimental part: Growth inhibition of the OVCAR-3 human tumor cell line is measured as a screen for anti-cancer activity. Cells are grown in 96 well plates and exposed to the test compound for 48 hours. Compounds are tested at a single concentration, which is 10^-5 M for most compounds. The reported endpoint is percent growth (GI% or GIPRCNT), where numbers from 0 - 100% represent growth inhibition, and numbers from -100% - 0 represent cell death. For example, a value of 40 represents 60% growth inhibition. A value of 0 means no net growth occurred over the course of the experiment. A value of -40 indicates 40% of cells at the beginning of the experiment died by the end of the experiment. A value of -100 means all cells are dead at the end of the experiment.
NCI-60 Human Tumor Cell Lines Screen was performed using the standard one-dose NCI protocol, which is described in more detail at https://dtp.cancer.gov/discovery_development/nci-60/default.htm.
Compounds with GIPRCNT values below 10 were considered active. Activity score was based on GIPRCNT using the following formula: […]
Score is 0 for GIPRCNT values of 100 or above, 50 for GIPRCNT values of 0, and 100 for GIPRCNT values of -100.
In the case of `O=C(O)c1ccccc1C(F)(F)F`, the growth was 97.9%.
`O=C(N/N=C\c1cc(Cl)ccc1O)N/N=C/c1cc(Cl)ccc1O`: the growth is 10.2%.
Consider `COc1ccc2c(c1)c(-c1noc(C(=O)c3cn(C)c4ncc(Br)cc34)n1)cn2C`, for which the growth was 30.5%.
As to `CCOC(=O)COc1c(C)cc(SSc2cc(C)c(OCC(=O)OCC)c(C)c2)cc1C`, the growth is 107%.
For `CCCCCCCCCN(CCCCCCCCC)C(C)C(=O)c1ccc2cc(Br)c3ccccc3c2c1` (stereo not given), the growth is 89.1%.
For the compound `ClC1=C(Cl)C(Cl)=C(Cl)C1=Cc1ccccc1`, the growth was -96.5% (active).
Turning to `CC1=CC[C@@H]2C(C)(C)[C@@H](O)CC[C@@]2(C)[C@@H]1COc1ccc2ccc(=O)oc2c1`, the growth was 41.2%.
On to `Cc1cccc(/C=C2\N=C(c3ccccc3)N(c3ccc(S(N)(=O)=O)cc3)C2=O)c1`, for which the growth was 102%.
The value for `CCCOc1ccc(-c2nc(-c3ccc(N)cc3)cs2)cc1` was 145%.
For the compound `O=c1cc(-c2ccccc2)oc2c(O)c(O)ccc12`, the growth was 5.27% (active).
For `CC(C)[C@H]1COC(=O)N1[C@@H]1C(=O)N([C@@H](CCC(=O)N2CCN(C3CCCC3)CC2)C(=O)N[C@@H]2CCCc3ccccc32)[C@@H]1/C=C/c1cccc(Cl)c1`, the growth is 69%.
Regarding `Cc1ccc(-c2cc(-c3ccc(C)cc3)nc(NCCNc3ccnc4cc(Cl)ccc34)n2)cc1`, the growth is -80.3% (active).
For the compound `CC1Cc2c(Cl)ncnc2N(C)c2ccccc21` (stereo not given), the growth was 10.6%.
For the compound `Cc1ccc(C2=C/C(=C/c3ccc(Br)cc3)C(=O)N2CCc2ccc(S(N)(=O)=O)cc2)cc1`, the growth was 104%.
Turning to `COC(=O)[C@H](CC(C)C)NC(=O)NC(=O)NC(=O)CI`, the growth was -74.1% (active).
Regarding `O=C(Nc1cccc2ccccc12)c1cc2ccccc2cc1O`, the growth is 19.9%.
Consider `CC(C)c1ccc(C(=O)Nc2nc3ccc(O)cc3s2)cc1`, for which the growth is 54.1%.
In the case of `[2H]C1([2H])CCN(C(=O)C2CC2)c2cc(NS(=O)(=O)c3ccc(-c4cccc(C(N)=O)c4)cc3)ccc21`, the growth is 12.4%.
Turning to `CCOC(=O)n1cc(C2=C(c3ccc(OC)c(OC)c3)COC2=O)c2ccccc21`, the growth is -42.6% (active).
Take `COc1cc(-c2cc(-c3ccc(Nc4ncnc5cc(Cl)ccc45)cc3)nc(N3CCCCC3)n2)cc(OC)c1OC`: the growth was 107%.
`CCc1ccc(NC(=O)N[C@@H](Cc2cc(F)cc(F)c2)C(=O)N[C@@H]2C(=O)N3C[C@H](O)C[C@H]3C(=O)N3CCOC[C@H]3C(=O)N[C@@H](C)C(=O)N3C[C@H](C)C[C@H]3C(=O)O[C@H]2C)cc1`: the growth is 16.8%.
Turning to `COc1ccc(OC)c(NC=O)c1`, the growth is 117%.
`CC[C@]12C=CCN3CC[C@@]4(c5ccc(OC)cc5N(C)[C@H]4[C@@](O)(C(=O)OC)[C@@H]1OC(=O)CCC(=O)N[C@H](Cc1c[nH]c4ccccc14)C(=O)OC)[C@@H]32`: the growth was -48.8% [100 µM] (active).
In the case of `COC(=O)c1cc(O)c2c(c1C(=O)OC)C[C@H]1[C@@H]3CC=C4C[C@@H](O)CC[C@]4(C)[C@H]3CC[C@]21C`, the growth was 33.2%.
To `O=C(O)CSCc1nnc2n(Cc3ccccc3)c(=O)c3c4c(sc3n12)CCCC4` belongs 107%; to `CCN(CCO)CCC(=O)c1ccc([N+](=O)[O-])cc1`, 104%; to `Cc1ccc(NC(=O)N[C@@H](Cc2cc(F)cc(F)c2)C(=O)N[C@@H]2C(=O)N3CCC[C@H]3C(=O)N3CCOC[C@H]3C(=O)N[C@@H](C)C(=O)N3C[C@H](C)C[C@H]3C(=O)O[C@H]2C)cc1`, 18.9%.
For `CC(C)(C)c1cc(C(=O)N2CCC(C(=O)NCCN)CC2)cc(C(C)(C)C)c1`, the growth was 104%.
With `CCOC(=O)c1ccc2nc(-c3c(C)nn(-c4ccccc4)c3N3CCOCC3)[nH]c2c1`, the growth was 93.5%.
On to `CC1(C)C(=O)/C(=C\c2cccnc2)C[C@]2(C)[C@H]3CC[C@@H]4[C@H]5[C@H](C(=O)/C=C/c6cccnc6)CC[C@]5(C(=O)O)CC[C@@]4(C)[C@]3(C)CC[C@@H]12`, for which the growth was -75.4% [100 µM] (active).
The value for `O=C(CCN1CCCCC1)c1ccc(Cl)cc1` was 106%; that for `COc1ccc2nc3c(cc2c1)C(=O)CC(c1ccccc1)C3` (stereo not given) was -7.18% (active); that for `CCCC[C@@H](C=O)NC(=O)[C@H](CC(C)C)NC(=O)[C@H](CC(C)C)NC(=O)OCc1ccccc1` was -29.1% (active).
Regarding `CCc1cccc(Cl)c1`, the growth was 110%.
The value for `CCOC(=O)Nc1ccc2c(c1)/C(=N\NC(=S)NC)c1ccccc1-2` was 95.6%; that for `CCOC(=O)C(C(C)=O)c1nc2sc3cc(Cl)c(Cl)cc3n2c(=O)c1C#N` (stereo not given) was 112%; that for `Nc1ccc(Cl)c([N+](=O)[O-])c1` was 114%.
To `COc1cc(C)cc2oc3oc(=O)c(C(=O)c4cc5cc(Br)ccc5o4)cc3c(=O)c12` belongs 107%.
For `O=C1CC(c2ccc3c(c2)OCO3)Nc2ccccc21` (stereo not given), the growth was -19.5% (active).
Regarding `CCN(CC)CCCC(C)Nc1ccnc2cc(Cl)c(SCc3ccccc3)cc12` (stereo not given), the growth was -28.5% (active).
